aSyn 5UTR inh = MLPCN primary screen, SNCA 5' untranslated region; actives 0.82% (n = 300,000); inhibition, % (tested at 7.5 µM); alpha-synuclein 5'UTR reporter, inhibitor activity; AID 1813, 2009; in the data active means inhibition above about 60%; inconclusive means no clear call, values can overlap the other calls;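 further: H4 neuroglioblastoma cells stably carrying SNCA 5'UTR luciferase fusion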
Ba/F3 V617F tox = reduced viability of JAK2V617F-dependent Ba/F3 cells, primary screen, JAK2V617F inhibitor project, cell-based, Ba/F3 EpoR-JAK2V617F, luminescence; ATP luminescence; actives 1.1% (n = 220,000); inhibition, % at 5.6 µM;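 active means inhibition above the campaign mean plus 3 SD over all tested compounds, cut at about 24% in these data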;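 further: cytokine-independent growth of Ba/F3 cells driven by EpoR plus mutant JAK2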
KLF5 inh = KLF5 expression inhibitors, primary screen, DLD-1 cells, luminescence; DLD-1 KLF5 promoter-luciferase reporter; inhibition, % at 5 µM; actives 0.23% (n = 290,000); AID 1700, 2009;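 active means inhibition above a per-plate limit of that plate's mean compound inhibition plus 3 SD, cut at about 60% in these data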;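 further: higher means less KLF5 promoter-driven luciferase light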
BaF3 parental = parental Ba/F3 cell viability inhibition, counter-screen for JAK2V617F inhibitor project, murine pro-B, CellTiter-Glo luminescence | CellTiter-Glo ATP luminescence | inhibition, % at 5.6 µM | actives 1.1% (n = 220,000);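 active means inhibition above a per-campaign cutoff, the mean inhibition of all tested compounds plus 3 SD, cut at about 27% in these data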
IEC-6 tox-1 = cytotoxicity in IEC-6 intestinal epithelial cells, primary screen, cytotoxicity control for KLF5 inhibitor project, cell-based, luminescence; IEC-6 cytotoxicity, luminescence viability; inhibition, % at 5 µM; actives 0.78% (n = 290,000); AID 1825, 2009; in the data active means inhibition above about 22%
APP transl inh = inhibitors of APP translation via 5'UTR reporter, primary screen, APP 5'UTR luciferase, SH-SY5Y cells | SH-SY5Y APP 5'UTR-luciferase reporter, luminescence | inhibition, % at 2 µM | actives 0.82% (n = 190,000) | AID 1285, 2008;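 active means inhibition above a set limit, derived from the sample mean plus 3 SD, cut at about 45% in these data; inconclusive means one replicate passes the limit while the other fails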
KLF5 inh confirm = KLF5 expression inhibitors, confirmation, DLD-1 cells, luminescence | shares compounds with KLF5 inh | DLD-1 KLF5 promoter firefly luciferase reporter | inhibition, % at 4 µM | actives 79% (n = 610);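 active means inhibition above a set limit taken from the earlier primary screen, cut at about 63% in these data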
IEC-6 tox-2 = cytotoxicity in rat IEC-6 cells, cytotoxicity control for KLF5 inhibitor project, cell-based, luminescence, triplicate. shares compounds with KLF5 inh. IEC-6 rat intestinal cells, viability luminescence. inhibition, % at 4 µM. actives 56% (n = 610). AID 1905, 2009; in the data active means inhibition above about 23%;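 further: cells exposed to compounds for 48 hours before viability read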
Each line names hits and unclear results; the compound was inactive in the other large screens (follow-up assays come after a bar, where shown). This is a sample that favours compounds with a hit; in the whole collection about 2.2% have one here.

O=C(CN1C(=O)c2ccccc2S1(=O)=O)c1ccccc1Cl	aSyn 5UTR inh 101, KLF5 inh 70 (no result: Ba/F3 V617F tox, BaF3 parental, APP transl inh) | KLF5 inh confirm inactive | IEC-6 tox-2 inactive
O=c1[nH]c2ccccc2nc1-c1ccccc1	none (no result: APP transl inh)
C[C@@H]1C=CC(=O)O[C@@H]1c1ccc(C(F)(F)F)cc1	KLF5 inh 62 (no result: Ba/F3 V617F tox, BaF3 parental, APP transl inh) | KLF5 inh confirm inactive | IEC-6 tox-2 inactive
O=C(N/N=C/c1cc(Cl)cc(Cl)c1O)c1ccncc1	KLF5 inh 77 (no result: APP transl inh) | KLF5 inh confirm inactive | IEC-6 tox-2 inactive
CCC(C)NC(=O)C1CCC(CNS(=O)(=O)c2ccccc2)CC1 (configuration not stated)	none (no result: Ba/F3 V617F tox, BaF3 parental, APP transl inh)
CCN(CC)S(=O)(=O)c1cc(OC)ccc1N=Nc1ccc(O)c2ncccc12	aSyn 5UTR inh inconclusive, KLF5 inh 87 (no result: Ba/F3 V617F tox, BaF3 parental, APP transl inh) | KLF5 inh confirm 87 | IEC-6 tox-2 inactive
COCC(=O)N1CCCC(CNS(=O)(=O)c2ccc(OC)cc2)C1 (configuration not stated)	none
O=C(NC1=NCCS1)C1COc2ccccc2O1 (configuration not stated)	aSyn 5UTR inh 98, KLF5 inh 69 | KLF5 inh confirm 71 | IEC-6 tox-2 inactive
CCOC(=O)C1CCN(C(=O)CN2C(=O)COc3ccc(C(C)(C)C)cc32)CC1	none (no result: Ba/F3 V617F tox, BaF3 parental, APP transl inh)
O=C(NCCc1ccccc1)c1ccc2c(c1)OCCO2	aSyn 5UTR inh 106, KLF5 inh 97 (no result: Ba/F3 V617F tox, BaF3 parental, APP transl inh) | KLF5 inh confirm 95 | IEC-6 tox-2 inactive
COc1ccc(-c2cnnc(N/N=C/c3ccc(O)cc3)n2)cc1	none
CCOc1ccc(NS(=O)(=O)c2ccc(C(=O)NC3CCC(O)CC3)cc2)cc1 (configuration not stated)	none (no result: Ba/F3 V617F tox, KLF5 inh, BaF3 parental, IEC-6 tox-1, APP transl inh)
O=C(CCCc1ccccc1)c1ccc2c(c1)OCCO2	aSyn 5UTR inh 86, KLF5 inh 70 | KLF5 inh confirm 88 | IEC-6 tox-2 inactive
Cc1ccc2nc(NC(=O)[C@H](C)N3C(=O)C4CC=CCC4C3=O)sc2c1 (some centres not stated)	aSyn 5UTR inh 63, KLF5 inh 74 | KLF5 inh confirm inactive | IEC-6 tox-2 inactive
Cc1nc(N/N=C/c2ccccn2)sc1C	KLF5 inh 79 (no result: aSyn 5UTR inh) | KLF5 inh confirm 78 | IEC-6 tox-2 inactive
CCOc1ccc(N=Nc2ccc(O)c3ncccc23)cc1	KLF5 inh 65 (no result: Ba/F3 V617F tox, BaF3 parental, APP transl inh) | KLF5 inh confirm inactive | IEC-6 tox-2 inactive
Cc1nc([N+](=O)[O-])c(Sc2nc3ccccc3[nH]2)n1Cc1ccccc1	none
CCCc1ccc(C(=O)O/N=C(\N)c2ccccn2)cc1	aSyn 5UTR inh 72, KLF5 inh 102 (no result: Ba/F3 V617F tox, BaF3 parental, APP transl inh) | KLF5 inh confirm 97 | IEC-6 tox-2 inactive
CC1=CC(=O)c2ccccc2C1=O	none
O=C(NCCc1ccccc1)c1ccc2c(c1)OCCCO2	aSyn 5UTR inh 107, KLF5 inh 100 (no result: Ba/F3 V617F tox, BaF3 parental, APP transl inh) | KLF5 inh confirm 109 | IEC-6 tox-2 inactive
CCN(CC)S(=O)(=O)c1ccc(N/N=C/c2cc(OC)ccc2O)nc1	aSyn 5UTR inh 87, Ba/F3 V617F tox 82, KLF5 inh 68, BaF3 parental 54, APP transl inh 74 | KLF5 inh confirm 74 | IEC-6 tox-2 inactive
Cc1cc(C(=O)COC(=O)c2ccccc2O)c(C)n1Cc1cccs1	aSyn 5UTR inh 93, KLF5 inh 81 | KLF5 inh confirm 78 | IEC-6 tox-2 inactive
CC1=CC=CC2=NC(=O)CC(C)(C(=O)N(CC(=O)NC3CCCC3)c3ccc(F)cc3)N12 (configuration not stated)	none (no result: Ba/F3 V617F tox, BaF3 parental, APP transl inh)
Cc1cccc(NC(=O)N2CCC(C(=O)c3ccc(F)cc3)CC2)c1	none (no result: Ba/F3 V617F tox, BaF3 parental, APP transl inh)
CC(C)c1cc(C(=O)N2CCCC(Nc3ccc(F)cc3)C2)n[nH]1 (configuration not stated)	none (no result: Ba/F3 V617F tox, BaF3 parental, APP transl inh)
COc1ccc2[nH]c(C(=O)N/N=C/c3ccc(O)cc3O)cc2c1	KLF5 inh 84 (no result: Ba/F3 V617F tox, BaF3 parental, APP transl inh) | KLF5 inh confirm 83 | IEC-6 tox-2 32
N/C(=N\OC(=O)c1ccc2ccccc2c1)c1ccccn1	aSyn 5UTR inh 96, KLF5 inh 86 | KLF5 inh confirm inactive | IEC-6 tox-2 inactive

Compound activity from PubChem.
